Assay outcomes deposited in PubChem BioAssay by National Center for Advancing Translational Sciences (NCATS).
Mm-Cpn inhibitor: M. maripaludis TRiC chaperonin inhibition; purified Mm-Cpn ATPase, ADP Transcreener TR-FRET; Potency, µM (titrated, usually from 76.9 µM), for the others: top-dose activity, negative = inhibition, usual class: inhibitors; 330,000 compounds, 0.031% hits; note: potency is the fitted concentration of half-maximal effect; nearly all actives have a fitted effect of over 80% in size
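Quantitative HTS used 25 nM Mm-CPN and 10 uM ATP in magnesium/KCl Tris buffer, pH 7.4, with 1 mM DTT. Hydrolysis ran 30 min at 37°C; ADP was read by HTRF.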
Sfp PPTase inh: inhibitors of Bacillus subtilis Sfp phosphopantetheinyl transferase; Q9F4F7; Biochemical Sfp PPTase activity, qHTS; Potency, µM, for the others: largest response in the series, negative = inhibition, actives largely listed as inhibitors; 310,000 compounds, 3.5% hits; AID 1490;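 note: the enzyme is Sfp with the accession as filed and its product quenches rhodamine fluorescence; potency is the fitted concentration of half-maximal effect; 0% = enzyme reaction without inhibitor and -100% = no enzyme wells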
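Compounds were incubated with enzyme (final 15 nM) for 15 min at room temperature before substrate addition started the reaction. Fluorescence at 525 nm excitation, 598 nm emission was recorded immediately and after 30 minutes.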
G9a inh: inhibitors of human histone lysine methyltransferase G9a; Potency, µM (doses to about 102 µM), for inactives: at the top dose activity, negative = inhibition, usual class: inhibitors; 350,000 compounds, 8.8% hits; G9a H3K9 monomethylation, AlphaScreen, 2 h; Q96KQ7; note: potency is the fitted concentration of half-maximal effect; nearly all actives have a fitted effect of over 75% in size
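Compounds were preincubated with 20 nM G9a for 15 min, after which biotinylated H3K9 peptide (500 nM) and SAM (20 uM) started a 2 h room-temperature reaction. Monomethylated product was quantified by antibody-based AlphaScreen chemiluminescence.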
PLK1 PBD inh: blocks phosphopeptide binding to human PLK1 polo-box domain. 360,000 compounds, 2.8% hits. P53350. Potency, µM, without a hit: max response, negative = inhibition, most hits filed as inhibitors. Plk1 PBD binding of FITC phosphopeptide, fluorescence polarization. AID 720504; note: potency is the fitted concentration of half-maximal effect; series mostly up to about 57 µM; nearly all actives have a fitted effect of over 65% in size
Target sequence (P53350 whole entry, looked up, the tested form may be a part): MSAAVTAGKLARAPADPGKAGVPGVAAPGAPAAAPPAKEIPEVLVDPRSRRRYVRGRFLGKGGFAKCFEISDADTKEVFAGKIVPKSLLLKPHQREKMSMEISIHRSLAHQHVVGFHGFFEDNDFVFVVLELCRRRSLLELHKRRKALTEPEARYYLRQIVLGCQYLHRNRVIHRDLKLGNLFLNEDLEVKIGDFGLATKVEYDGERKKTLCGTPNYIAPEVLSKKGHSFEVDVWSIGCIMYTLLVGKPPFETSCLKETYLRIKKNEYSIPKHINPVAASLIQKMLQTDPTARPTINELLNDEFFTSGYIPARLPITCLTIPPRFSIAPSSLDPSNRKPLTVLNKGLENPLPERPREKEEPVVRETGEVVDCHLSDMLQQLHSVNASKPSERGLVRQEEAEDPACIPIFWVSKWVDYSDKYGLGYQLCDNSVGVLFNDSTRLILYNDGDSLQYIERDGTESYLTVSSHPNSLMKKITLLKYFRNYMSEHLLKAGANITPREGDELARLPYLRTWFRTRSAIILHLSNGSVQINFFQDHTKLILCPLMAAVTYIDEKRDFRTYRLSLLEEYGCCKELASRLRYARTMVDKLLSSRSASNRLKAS
VDR inhibitor: blocks the human vitamin D receptor; VDR-SRC2-3 peptide fluorescence polarization, 2 h; Potency, µM, for the others: max response, negative = inhibition, usual class: inhibitors; 400,000 compounds, 0.93% hits; AID 504847; note: potency is the fitted concentration of half-maximal effect
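Inhibition of the VDR/SRC2-3 peptide interaction is quantified by fluorescence polarization. Compounds (23 nl, pintool) incubate with the reagents for 2 hours at ambient room temperature.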
CCT chaperon mod: cytosolic chaperonin activity modulation | activity change, % (concentration not given with the values), hits read low | AID 651819 | 360,000 compounds, 0.3% hits | purified chaperonin ATPase assay, HTRF ADP detection, 30 min; in the data active = activity change below about -30%
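TRiC at 40 or 20 nM final (batch-dependent) in 30 mM Tris pH 7.4, 100 mM KCl, 5 mM MgCl2, 1 mM DTT, with compound at single 76 uM and 10 uM ATP, 30 min at 37 deg C. ADP detected by HTRF Transcreener, 665/615 ratio.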
* = called active by the depositor; ? = inconclusive; / = no result given; [ ] = another dose, or the depositor's remark. A selection: hits, their analogues and other compounds. The true share with any hit is near 10%. Unless noted, calls come from the whole dose curve; as a rule, active = well fitted curve in the direction sought with a large enough effect; inconclusive = small, poorly fitted or top-dose-only effect, or another doubt; inactive = no such curve, though single readings can be large; an effect the other way counts as inactive or inconclusive. Unless noted, % is set by controls: 0 for no effect and ±100 for the full control effect.

SMILES | Mm-Cpn inhibitor | Sfp PPTase inh | G9a inh | PLK1 PBD inh | VDR inhibitor | CCT chaperon mod
CCN1CCN(C(=O)c2ccc(N3CC4CC(C3)c3cccc(=O)n3C4)c([N+](=O)[O-])c2)CC1 (configuration not stated) | -4.2% | 8.8% | 56.2µM* | -8.8% | -25.6% | -2.4
O=C(Nc1c(C(=O)c2ccccc2)oc2ccccc12)c1cc(=O)c2ccccc2o1 | / | / | 1.1%[59 µM] | / | 16.1% | /
Cc1nc2cnc(N3CCN(C)CC3)nc2n(C2CC2)c1=O | / | 12.3% | 8.0%[0.501 µM] | / | 5.2% | /
COc1ccc(S(=O)(=O)N(CCc2ccccc2)CC(=O)Nc2cccc(OC)c2)cc1 | / | / | 41.2%[59 µM] | / | 4.6% | /
CCCCn1c(SCC(=O)NC(C)CC)nc2ccc(N3CCOCC3)cc2c1=O (configuration not stated) | -1.2% | 56.2µM* | ? | -2.0% | -16.9% | 0.8
Cc1ccc(/C=N/NC(=O)CN2C(=O)CSc3ccccc32)o1 | 0.6% | ? | 44.7µM* | -10.4% | -8.9% | -1.4
O=C(O)CCCC(=O)Nc1ccn(-c2ccccc2)n1 | 1.6% | 5.0% | 20.5% | 10.6µM* | -12.8% | -3.0
CC1Cc2ccccc2N1C(=O)CSc1nnc(-c2cccc(Cl)c2)o1 (configuration not stated) | / | / | -0.3%[59 µM] | / | 6.3% | /
CC1(C)CC(=O)C2=C(C1)OC(N)=C(C#N)C2C#Cc1ccccc1 (configuration not stated) | -4.2% | ? | 14.1µM* | 10.6µM* | 44.7µM* | 2.3
CCOc1ccc(NC(=O)C2Cc3ccccc3N2C(=O)c2ccccc2)cc1 (configuration not stated) | / | / | ? | / | 5.3% | /
Cc1cccc(Cc2cnc(NC(=O)CN3C(=O)/C(=C/c4ccccc4)SC3=S)s2)c1 | 0.7% | -14.2% | 39.8µM* | -11.9% | 4.3% | -2.6
COCCNC(=O)c1ccc2c(c1)NC(=O)C(CS(=O)(=O)Cc1ccc(F)cc1Cl)N2 (configuration not stated) | / | / | ? | / | 4.8% | /
Nc1[nH]n(-c2ccccc2)c(=O)c1N=Nc1ccc2c(c1)OCCO2 | -2.8% | -1.1% | 10µM* | -21.1% | -21.2% | -4.8
COc1ccccc1CCNC(=O)c1nccnc1C(=O)O | 0.4% | 16.0% | 35.5µM* | 4.8% | -10.5% | -1.9
CC(=O)NNC(=S)NC(=O)c1ccccc1 | -4.7% | 17.8µM* | 6.31µM* | -7.0% | 4.6% | 2.4
Cc1nc(Nc2ccc(Cl)cc2)cc(-c2ccccc2)n1 | / | / | 43.6%[59 µM] | / | 10.2% | /
COc1ccc(CNC(=O)c2ccc3c(c2)N(Cc2cccc(Cl)c2)C(=O)c2ccccc2S3)c(OC)c1 | / | / | -28.6%[59 µM] | / | 1.4% | /
O=C1CCC=C1C(O)c1ccc2c(c1)OCO2 (configuration not stated) | / | 8.2% | / | / | 1.9% | /
COc1cccc(CNC(=O)CCCN2C(=O)CSc3c2c(C)nn3-c2ccccc2)c1 | / | / | -3.2%[59 µM] | / | 14.1% | /
COC1OC2COC(c3ccccc3)OC2C(O)C1O (configuration not stated) | / | -8.2% | / | / | 1.1% | /
O=[N+]([O-])c1ccc(C2NS(=O)(=O)N=C3CCCCCN32)cc1 (configuration not stated) | -1.2% | 50.1µM* | 25.1µM* | -3.5% | ? | 0.8
CN1c2ccccc2C(=O)NC1c1ccc(Cl)cc1 (configuration not stated) | 1.2% | 11.5% | 44.7µM* | -6.0% | -10.3% | -1.0
CC1C(=O)OC2C1CCC1(C)CCC(=O)C(C)C21 (configuration not stated) | -2.0% | -29.9% | 22.4µM* | 29.9µM* | -1.4% | -0.4
COc1cccc(C(=O)Nc2ccc3nc(N4CCC(C)CC4)cc(C)c3c2)c1 | / | / | -1.8%[59 µM] | / | -9.6% | /
CCCOc1ccc(/C(O)=C2/C(=O)C(=O)N(CCCOC)C2c2ccncc2)cc1 (configuration not stated) | -4.2% | 1.7% | -3.0%[12.7 µM] | -7.1% | ? | 0.5
SMILES | Mm-Cpn inhibitor | Sfp PPTase inh | G9a inh | PLK1 PBD inh | VDR inhibitor | CCT chaperon mod
CNC1C(OC2C(O[C@@H]3C(O)C(O)[C@@H](N=C(N)N)C(O)C3N=C(N)N)OC(C)[C@@]2(O)CO)OC(CO)C(O)C1O (some centres not stated) | / | 10.0% | -7.1%[2.33 µM] | / | -2.4% | /
COC(=O)C1(CC(C)C)C=C2C(=C(C)C(=O)C2C)CN1 (configuration not stated) | / | 1.1% | / | / | / | /
Cc1ccccc1OCC(=O)NC(=S)Nc1ccc2c3c(cccc13)CC2 | 0.7% | 13.6% | 25.5%[12.7 µM] | 2.99µM* | -25.1% | -0.4
CCN(CC)CCn1c2c(c(SCC(=O)Nc3ccc4c(c3)OCO4)nc1=O)CCC2 | 0.3% | / | 35.5µM* | -6.9% | -4.2% | 1.0
CCc1ccc(CNC(=O)c2nn(C)c3c2CS(=O)(=O)c2ccccc2-3)cc1 | -0.5% | -7.2% | -10.7% | -12.3% | 1.2% | -3.0
CN(C)S(=O)(=O)c1cc(NC(=O)CNCc2ccc(F)cc2)ccc1Cl | 0.6% | ? | 3.55µM* | -1.4% | 1.0% | 0.4
O=C(O)C1CC=CCC1C(=O)NCc1ccccc1 (configuration not stated) | 1.0% | 11.7% | 28.8%[12.7 µM] | -2.7% | -7.4% | 1.0
O=C(c1ccccc1-c1nc2ccccc2[nH]1)N1CCOCC1 | -0.4% | 19.5% | 5.9%[12.7 µM] | -11.8% | 10.5% | -3.9
COc1cccc(NC(CNS(=O)(=O)c2ccc(Cl)cc2)c2ccccc2)c1 (configuration not stated) | / | / | -2.3%[59 µM] | / | 19.6% | /
CCOC(=O)c1cccc(C(=O)OCC)n1 | -1.3% | 15.1% | -8.2%[59 µM] | -0.5% | -2.5% | -2.2
CC(=O)C1=C(C)NC(SCC(=O)c2ccc(Cl)cc2Cl)=C(C#N)C1c1ccco1 (configuration not stated) | -11.2% | 44.7µM* | ? | -6.3% | 22.4% | -3.2
Cc1cc(OC(=O)C(C)(C)C)c([N+](=O)[O-])c(=O)[nH]1 | 3.5% | 16.5% | 1.41µM* | -5.9% | -5.5% | -1.7
NC(=O)CC(NC(=O)c1ccccc1)c1ccc(NCc2ccc(F)cc2)c([N+](=O)[O-])c1 (configuration not stated) | 1.7% | -19.6% | ? | -8.2% | -3.6% | -2.2
Cc1ccccc1OCc1n[nH]c(=S)n1-c1cccc(Cl)c1 | -1.6% | 7.1% | 11.2µM* | -18.6% | -7.3% | -0.2
CC1COCC(C)N1C(=O)c1cccnc1 (configuration not stated) | / | / | / | 8.9% | / | 1.5
